# Bioassay records (PubChem)
# FXN GAA850 act: FXN promoter activators, primary screen, cell-based, luciferase luminescence, HEK293 lucGAA850; HEK293 lucGAA850 FXN promoter luciferase reporter, 24 h; percent of 10 µM SAHA response; activation, % at 6 µM; actives 0.56% (n = 360,000);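 active = activation above the average of all compounds screened plus 3 SD, cutoff fixed separately per campaign, cut at about 7.5% in these data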;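 also: 0% = DMSO wells and 100% = 10 µM SAHA wells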
# esBAF inh: Bmi1 luciferase reporter increase in mESCs, primary screen, esBAF inhibitor project, mouse ES cells, Bmi1 luciferase knock-in, single point. 24 h; 100% = twice the neutral-well signal. reporter increase, % at 12.5 µM. actives 2% (n = 350,000). AID 602393, 2012; in the data active = activation above about 40%; inconclusive = no clear call, values can overlap the other calls;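 also: 0% = median of the plate's neutral control wells and 100% = double that signal; a rise in the Bmi1 reporter signal indicates esBAF inhibition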
# MITF TRPM1 HTS: activators of MITF-driven TRPM1 promoter reporter, primary screen, cell-based, SK-MEL-5, luciferase, single point; SK-MEL-5 TRPM1-promoter luciferase, 24 h; % of positive control, neutral wells = 0; actives 0.75% (n = 300,000); AID 588334, 2011; activation, % at 12.5 µM;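 active = mean activation of at least 80% with every replicate also reaching 80%; inconclusive = mean reaches 80% but some replicate falls short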;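 also: 0% = neutral control wells and 100% = parthenolide positive control wells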
# Wnt bcat act: Wnt/beta-catenin pathway activators, primary screen, cell-based, plate reader, single point; Wnt/beta-catenin reporter cell assay, activator; activation, % at 9.35 µM; actives 1.2% (n = 300,000); AID 743398, 2014; in the data active = activation above about 30%, passing the limit was not always enough; inconclusive = no clear call, values can overlap the other calls;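 also: 0% = neutral control wells and 100% = positive control wells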
# Statin myotox sup: suppressors of statin myotoxicity in C2C12 myotubes, primary screen, cell-based, single point, plate reader; C2C12 myotubes + simvastatin, ATP luminescence, 48 h; scaled: DMSO 0, geranylgeraniol control 100; rescue of ATP level, % at 7.49 µM; actives 0.78% (n = 330,000);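 active = mean ATP rescue above about 67%, or every replicate alone reaching that limit, limit read from the data, passing the limit was not always enough; inconclusive = no clear call, values can overlap the other calls; inactive = mean under the limit and some replicate under it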;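 also: myotubes were challenged with 10 µM simvastatin during compound exposure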
# GAA30 counter: GAA30 FXN promoter activators, confirmation, counter-screen for GAA850 frataxin promoter activator project, cell-based, luminescence, HEK293, lucGAA30, triplicate; activation, % at 6 µM; HEK293 lucGAA30 FXN promoter luciferase, 24 h; DMSO = 0%, 5 µM ipriflavone = 100%; shares compounds with FXN GAA850 act; actives 66% (n = 1,900);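 active = mean activation above the mean of solvent-only control wells plus 3 SD, cut at about 22% in these data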;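 also: counterscreen of GAA850 promoter hits where activity marks nonselective or luminescence artifacts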
# GAA850 confirm: FXN GAA850 promoter activators in reporter cells, confirmation, cell-based, luminescence, HEK293 lucGAA850, triplicate | shares compounds with FXN GAA850 act | HEK293 lucGAA850 FXN promoter luciferase reporter, 24 h; 100% = activation by SAHA | activation, % at 6 µM | actives 86% (n = 1,900);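 active = mean activation above a set limit taken from the primary screen, cut at about 8% in these data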;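 also: 0% = DMSO wells and 100% = 10 µM SAHA wells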
# Active calls of the source: *; u = inconclusive; x = no result given. Rows were chosen to be rich in hits. Some 3.3% of all compounds tested hit in one or more screens of this group.
SMILES,FXN GAA850 act,esBAF inh,MITF TRPM1 HTS,Wnt bcat act,Statin myotox sup,GAA30 counter,GAA850 confirm
Cc1cccnc1Nc1nc(-c2ccc(O)c(O)c2)cs1,13.9*,-12.9,45.1,14.6,-17.2,106.7*,50.5*
O=C(Nc1ccon1)c1cc2c(s1)CCCCCC2,8.8*,x,65.7,x,x,112.8*,36.1*
COc1cc(/C=N/Nc2ncnc3sc4c(c23)CCC4)ccc1O,19.7*,x,11.5,0.6,x,67.4*,19.9*
Cc1ccc(-c2nc(Nc3ccccc3)n[nH]2)cc1,7.7*,x,39.7,44.6*,x,112.2*,38.0*
Cc1[nH]n(-c2cccc(Cl)c2)c(=O)c1-c1ccccc1,-0.6,7.3,x,0.1,x,x,x
Cc1cc(C)nc(SC2c3cccc4cccc(c34)C2NS(=O)(=O)c2ccccc2)n1 (stereo not given),8.6*,x,4.8,-5.9,x,15.0,14.2*
O=C(C[C@@H]1CC[C@H]2[C@@H](COC[C@H](O)CN2Cc2cc(F)cc(F)c2)O1)NC1CCC1,x,7.3,x,x,2.4,x,x
CNc1oc(/C=C/c2ccccc2)nc1C#N,8.3*,x,59.7,x,x,132.9*,40.0*
COc1ccc(NC(=O)N2CCc3ccccc32)cc1,3.2,-25.2,11.4,x,-53.3,x,x
CC(C)C[C@@]12C(=O)N(c3cccc(Cl)c3)C(=O)N1[C@H](c1ccc(F)cc1)[C@@H]1C(=O)N(C3CCCCC3)C(=O)[C@@H]12,12.5*,-1.6,-3.6,-4.2,0.9,21.4,20.0*
O=C1[C@H]2[C@@H](c3ccc(F)cc3)N3C(=O)N(c4cccc(F)c4)C(=O)[C@@]3(Cc3ccc(Cl)cc3)[C@H]2C(=O)N1C1CCCCC1,11.7*,8.9,-11.6,-6.6,-0.9,20.3,11.0*
CC(=O)N(C)C[C@H]1Oc2cc(C#Cc3cccnc3)ccc2S(=O)(=O)N([C@@H](C)CO)C[C@@H]1C,x,1.0,x,x,9.3,x,x
O=C1[C@H]2[C@@H](c3ccc(Cl)cc3)N3C(=O)N(c4cccc(F)c4)C(=O)[C@@]3(Cc3ccc(Cl)cc3)[C@H]2C(=O)N1C1CCCCC1,0.1,x,-8.3,x,x,x,x
COc1ccc(NC(=O)Nc2nnc(-c3ccccc3F)s2)cc1,-0.8,x,43.4,-3.4,x,x,x
Nc1ccc(C#Cc2ccccc2)cc1,-6.5,10.6,-14.9,x,3.7,x,x
O=C(C[C@H]1C[C@H]2c3cc(NC(=O)Nc4ccccc4F)ccc3O[C@H]2[C@@H](CO)O1)NCc1cc(F)ccc1F,x,-9.6,x,x,5.0,x,x
COc1ccc(C2C3=C(CC(C)(C)CC3=O)Nc3c2c(=O)[nH]c(=O)n3Cc2ccccc2)cc1OC (stereo not given),-4.3,3.2,13.0,x,-5.1,x,x
O=C(O)c1ccc(CSc2nnc(-c3ccccc3Cl)n2-c2ccccc2)cc1,3.4,-0.5,-9.8,-1.8,2.5,x,x
O=C(COc1cccc2cccnc12)NCc1cccs1,-1.2,11.3,-8.1,1.4,-18.1,x,x
Cc1ccc(/C=C/C(=O)N2CCc3ccccc32)o1,10.6*,22.9,50.9,u,-3.3,115.8*,37.4*
N#C/C(=C\c1cccs1)C(=O)Nc1nccs1,9.2*,119.2*,u,56.0*,5.5,105.7*,27.8*
COc1ccccc1-c1ccc2c(c1)O[C@H](CN(C)C(=O)c1ccccc1)[C@@H](C)CN([C@H](C)CO)S2(=O)=O,x,-1.7,x,x,-16.6,x,x
COc1cc(OC)c(-c2nn3c(C4CCCCC4)nnc3s2)cc1OC,12.8*,0.8,25.5,-4.5,x,-9.6,11.6*
Cc1ccc(S(=O)(=O)N2CCN(S(=O)(=O)c3ccc(C)cc3)C2c2ccccc2)cc1,8.3*,-2.3,4.9,-3.2,138.5*,4.8,7.0
Cc1ccc(C)c(-n2cc(CNCCCn3cccn3)c(-c3ccccc3)n2)c1,10.8*,-3.4,7.3,2.5,-22.5,10.6,7.5
SMILES,FXN GAA850 act,esBAF inh,MITF TRPM1 HTS,Wnt bcat act,Statin myotox sup,GAA30 counter,GAA850 confirm
COc1cccc(-c2cn(CC[C@@H]3CC[C@@H](NS(=O)(=O)Cc4ccccc4)[C@H](CO)O3)nn2)c1,x,11.1,x,x,1.5,x,x
CC1=CC(C)=Nc2ccccc2N1,7.9*,23.5,-6.4,x,-5.6,79.0*,18.1*
CCOC(=O)NC(=O)/C(C#N)=C\Nc1ccc(Cl)cc1Cl,8.3*,x,50.6,17.3,x,21.6,4.9
CCCCC1(Cc2ccc([N+](=O)[O-])cc2)C(=O)N(c2ccccc2)N(c2ccccc2)C1=O,9.5*,-30.6,-16.5,-14.3,17.5,14.1,6.8
O/N=C(/CCc1ccccc1)c1ccc2c(c1)OCCO2,8.0*,45.8*,92.3*,8.7,3.1,116.7*,33.1*
CN(C)c1ccc(O)c2c1CC1CC3[C@@H](N(C)C)C(=O)C(C(N)=O)C(=O)[C@]3(O)C(=O)C1C2=O (stereo not given in full),10.8*,14.5,-12.6,0.1,4.5,35.2*,10.9*
CCCNC(=O)C[C@@H]1C[C@@H]2c3cc(NS(=O)(=O)c4ccc(OC)cc4)ccc3O[C@@H]2[C@H](CO)O1,x,0.2,x,x,-2.5,x,x
O=C(c1cccnc1)N1C[C@H]2[C@@H](c3ccccc31)[C@@H](CO)N2C(=O)Nc1cccc(F)c1,x,2.1,x,x,-1.6,x,x
COCC(=O)Nc1ccc2c(c1)C(=O)N(C)C[C@@H](OC)[C@@H](C)CN(Cc1cccnc1)[C@H](C)CO2,x,3.1,x,x,-0.9,x,x
COc1ccc(Nc2nnc(-c3ccc(C)cc3)c3ccccc23)cc1C(=O)N1CCCCC1,-0.6,1.2,-0.4,-1.3,-7.7,x,x
O=C(Cc1ccncc1)Nc1ccc2c(c1)[C@@H]1C[C@H](CC(=O)N3CCCCC3)O[C@@H](CO)[C@@H]1O2,x,-4.6,x,x,5.5,x,x
c1ccc(-c2nc(-c3cccs3)[nH]c2-c2ccccc2)cc1,2.0,x,-8.2,-1.4,x,x,x
O=C(CSc1ccc2ccccc2c1)NCCc1ccc(O)c(O)c1,12.9*,1.5,2.5,-11.2,-20.6,43.3*,12.9*
Cc1ccc(N(C(=O)Cc2cccs2)C(C(=O)NC2CCCCC2)c2ccccn2)cc1C (stereo not given),13.2*,x,7.0,x,x,2.2,10.6*
NC(=O)COC(=O)[C@H](Cc1ccccc1)NS(=O)(=O)c1ccc2c(c1)OCCO2,0.5,0.2,8.3,1.2,5.7,x,x
O=C(Nc1ccccc1)C1=C[C@H](c2ccc(C(F)(F)F)cc2)C[C@H](OCCCCO)O1,-0.2,34.3,42.0,10.3,-7.4,x,x
